Experimental data reported in PubChem BioAssay.
Activity calls are given as the source filed them.

Assays:
[1] = molecular target: Albumin (Bos taurus) (UniProt P02769); test: bovine serum albumin binders on microarray, profiling panel, artefact control for SMM control protein annotation, biochemical, small-molecule microarray, Alexa647 label, 635/667 nm fluorescence (AID 1118); conditions: BSA-A647 binding, fluorescence 635 nm, higher = more signal;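 also: score merges 667 nm emission intensity and signal-to-noise per printed compound spot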
[2] = small-molecule microarray binders of probe aXIP, primary screen, biochemical, NeuroSMM set, 635/667 nm fluorescence (AID 1119); conditions: higher = more signal, called active from +8 up or from −8 down;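 also: probe is the protein aXip251-270 applied at 1 µg/mL to compound-printed slides; binding of probe to printed compounds measured as 667 nm fluorescence plus signal to noise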
[3] = small-molecule binders of probe aNOTCH3, primary screen, biochemical, small-molecule microarray, 635/667 nm fluorescence (AID 1120); conditions: higher = more signal;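 also: probe is a biotin-tagged antibody raised against NOTCH3 rather than NOTCH3 protein; score merges spot fluorescence near 667 nm with spot signal to noise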
[4] = small-molecule binders of probe aNOTCH2, primary screen, biochemical, small-molecule microarray, 635/667 nm fluorescence (AID 1121); conditions: higher = more signal;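 also: score merges feature fluorescence read at 667 nm with its signal to noise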
[5] = molecular target: Carbonic anhydrase 2 (Homo sapiens) (UniProt P00918); test: CAII small-molecule binders, profiling panel, biochemical, small-molecule microarray, Alexa647-labelled CAII (AID 1122); conditions: CAII-A647 binding fluorescence, higher = more signal
[6] = COS7 lysate on small-molecule microarray, probe aHis, 635 nm (AID 1123); conditions: COS7 cell lysate, fluorescence, higher = more signal;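 also: z-score combines 667nm fluorescence intensity with signal-to-noise per printed compound spot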
[7] = compound binding in COS7 lysate, probe aLAP1, primary screen, cell lysate, small-molecule microarray (AID 1124); conditions: probe aLAP1, fluorescence, higher = more signal;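 also: lysate comes from COS7 cells expressing LAP1 and is applied at 0.3 µg/mL; score merges spot fluorescence near 667 nm with signal-to-noise over triplicate slides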
[8] = test system: Sam68 (KHDRBS1); test: Sam68 small-molecule binders, primary screen, biochemical, small-molecule microarray, 635 nm fluorescence (AID 1125); conditions: small-molecule microarray binding, higher = more signal;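 also: score merges 667 nm channel intensity with signal to noise over triplicate slides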
[9] = test system: Chordin-like protein 2 (CHRDL2); test: CHRDL2 small-molecule binders, primary screen, biochemical, small-molecule microarray, 635 nm fluorescence (AID 1126); conditions: small-molecule microarray binding, fluorescence 635 nm; higher = more signal;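 also: printed compound slides probed with Chrdl2 protein at 4 µg/mL for 1 h at 4 C; score merges 667 nm emission intensity with signal to noise over three replicate slides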
[10] = molecular target: Concanavalin-A (Canavalia ensiformis) (UniProt P02866); test: ConA small-molecule binders, primary screen, artefact control for SMM control protein annotation, biochemical, small-molecule microarray, Alexa647 label, 635 nm (AID 1127); conditions: ConA-A647 binding fluorescence, higher = more signal;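 also: z combines 667 nm emission intensity with signal-to-noise across three replicate slides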
[11] = anti-His antibody binders, primary screen, artefact control for SMM control protein annotation, biochemical, small-molecule microarray, 635 nm fluorescence (AID 1128); conditions: anti-His Alexa647 antibody binding, higher = more signal;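 also: score merges feature fluorescence with signal-to-noise for each printed compound spot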
[12] = test system: Human papillomavirus type 1a E7 protein (residues 1-88); test: HPV1a E7 small-molecule binders, primary screen, biochemical, small-molecule microarray, residues 1-88, 635 nm (AID 1129); conditions: small-molecule microarray binding, fluorescence 635 nm; higher = more signal
[13] = molecular target: Focal adhesion kinase 1 (Homo sapiens) (UniProt Q05397); test: small-molecule microarray binders of FAK, primary screen, biochemical, 635/667 nm fluorescence, BSA, DTT (AID 1130); conditions: PTK2 binding, 635 nm fluorescence, higher = more signal;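 also: composite of spot emission at 667 nm and signal to noise over triplicate slides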
[14] = test system: Fibrinogen (Alexa647-labelled); test: fibrinogen binders on compound microarrays, profiling panel, artefact control for SMM control-protein annotation, biochemical, small-molecule microarray, 635/667 nm fluorescence (AID 1131); conditions: fibrinogen-A647 binding fluorescence, higher = more signal;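 also: z-score merges 667 nm fluorescence with per-spot signal-to-noise over triplicate slides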
[15] = molecular target: Follistatin (Homo sapiens) (UniProt P19883); test: follistatin binders on small-molecule microarrays, primary screen, biochemical, small-molecule microarray, 635/667 nm fluorescence (AID 1132); conditions: FST binding, 635 nm fluorescence, higher = more signal
[16] = molecular target: Fibroblast growth factor 2 (Homo sapiens) (UniProt P09038); test: FGF2 binders on small-molecule microarrays, primary screen, biochemical, small-molecule microarray, 635/667 nm fluorescence (AID 1133); conditions: small-molecule microarray binding, FGF2, fluorescence 635/667; higher = more signal
[17] = mitochondrial membrane potential change in A549 cells, profiling panel, cell-based, JC-1 fluorescence, basal, 24 h, 100 nL (AID 1138); conditions: higher = more signal;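 also: A549 lung adenocarcinoma cells under basal conditions with no added stimulus; test concentration not given here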
[18] = test system: Lefty1; test: Lefty1 binders on small-molecule microarrays, primary screen, biochemical, small-molecule microarray, 635/667 nm fluorescence (AID 1139); conditions: small-molecule microarray binding, fluorescence 635/667; higher = more signal
[19] = test system: wheat germ agglutinin (Triticum aestivum), Alexa647-labelled; test: wheat germ agglutinin binders on compound microarrays, profiling panel, artefact control for SMM control-protein annotation, biochemical, small-molecule microarray, 635/667 nm fluorescence (AID 1140); conditions: WGA-A647 binding, 635 nm fluorescence, higher = more signal;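 also: score merges 667 nm feature emission with signal to noise over triplicate slides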
[20] = molecular target: Luciferin 4-monooxygenase (Photinus pyralis) (UniProt P08659); test: firefly luciferase enzyme inhibitors, primary screen, biochemical, luminescence, purified enzyme, 2006 set (AID 1141); conditions: SteadyGlo luminescence, 30 min, higher = more signal, called active from +8 up or from −8 down;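 also: cell-free assay with purified firefly luciferase at 100 ng per well in PBS; test concentration not given here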
Luciferin 4-monooxygenase (Photinus pyralis), sequence (P08659 whole entry, looked up): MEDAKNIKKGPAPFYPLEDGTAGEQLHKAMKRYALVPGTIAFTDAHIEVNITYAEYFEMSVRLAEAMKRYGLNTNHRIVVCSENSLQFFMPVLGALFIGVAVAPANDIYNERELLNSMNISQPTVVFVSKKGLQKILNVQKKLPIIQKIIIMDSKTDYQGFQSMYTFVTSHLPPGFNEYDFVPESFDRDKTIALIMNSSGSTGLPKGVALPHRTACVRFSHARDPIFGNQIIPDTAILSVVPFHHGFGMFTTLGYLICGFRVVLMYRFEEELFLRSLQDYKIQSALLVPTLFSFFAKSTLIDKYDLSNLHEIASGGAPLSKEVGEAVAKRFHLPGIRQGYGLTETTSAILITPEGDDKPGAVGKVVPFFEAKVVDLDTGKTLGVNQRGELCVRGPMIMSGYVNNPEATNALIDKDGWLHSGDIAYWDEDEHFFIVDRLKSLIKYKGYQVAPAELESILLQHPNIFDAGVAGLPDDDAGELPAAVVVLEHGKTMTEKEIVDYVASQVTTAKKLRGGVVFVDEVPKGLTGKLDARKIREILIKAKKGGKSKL

Fibroblast growth factor 2 (Homo sapiens), sequence (P09038 whole entry, looked up): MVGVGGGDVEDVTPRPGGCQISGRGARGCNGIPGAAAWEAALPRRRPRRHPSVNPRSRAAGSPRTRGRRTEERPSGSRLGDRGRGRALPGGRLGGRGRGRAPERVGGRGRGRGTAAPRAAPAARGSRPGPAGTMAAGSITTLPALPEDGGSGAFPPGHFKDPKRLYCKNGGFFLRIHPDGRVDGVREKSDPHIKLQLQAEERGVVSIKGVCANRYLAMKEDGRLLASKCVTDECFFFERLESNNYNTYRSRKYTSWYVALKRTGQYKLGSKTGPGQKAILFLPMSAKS
Follistatin (Homo sapiens), sequence (P19883 whole entry, looked up): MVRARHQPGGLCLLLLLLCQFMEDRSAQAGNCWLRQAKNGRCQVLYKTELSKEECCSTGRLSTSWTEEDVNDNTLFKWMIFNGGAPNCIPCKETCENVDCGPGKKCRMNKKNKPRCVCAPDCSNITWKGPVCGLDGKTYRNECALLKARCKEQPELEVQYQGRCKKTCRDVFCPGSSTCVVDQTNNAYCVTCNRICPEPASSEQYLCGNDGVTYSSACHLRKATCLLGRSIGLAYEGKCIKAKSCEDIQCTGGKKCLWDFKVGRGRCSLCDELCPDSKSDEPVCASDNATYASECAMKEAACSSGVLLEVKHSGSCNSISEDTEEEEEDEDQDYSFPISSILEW
Albumin (Bos taurus), sequence (P02769 whole entry, looked up): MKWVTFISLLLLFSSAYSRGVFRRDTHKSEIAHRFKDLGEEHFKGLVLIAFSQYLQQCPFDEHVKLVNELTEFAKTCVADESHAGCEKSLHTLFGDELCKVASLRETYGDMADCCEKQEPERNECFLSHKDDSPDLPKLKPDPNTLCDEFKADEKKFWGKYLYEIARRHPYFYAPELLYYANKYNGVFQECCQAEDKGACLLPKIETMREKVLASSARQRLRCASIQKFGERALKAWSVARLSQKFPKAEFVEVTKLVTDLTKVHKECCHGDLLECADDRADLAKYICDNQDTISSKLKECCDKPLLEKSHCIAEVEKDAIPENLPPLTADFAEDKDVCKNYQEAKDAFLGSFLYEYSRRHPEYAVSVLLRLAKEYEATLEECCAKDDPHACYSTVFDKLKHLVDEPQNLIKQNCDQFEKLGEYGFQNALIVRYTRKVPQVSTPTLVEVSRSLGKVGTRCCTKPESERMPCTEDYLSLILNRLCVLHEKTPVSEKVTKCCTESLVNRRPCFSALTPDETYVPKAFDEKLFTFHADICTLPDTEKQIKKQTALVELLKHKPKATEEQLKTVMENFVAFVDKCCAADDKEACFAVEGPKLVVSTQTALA
Focal adhesion kinase 1 (Homo sapiens), sequence (Q05397 whole entry, looked up): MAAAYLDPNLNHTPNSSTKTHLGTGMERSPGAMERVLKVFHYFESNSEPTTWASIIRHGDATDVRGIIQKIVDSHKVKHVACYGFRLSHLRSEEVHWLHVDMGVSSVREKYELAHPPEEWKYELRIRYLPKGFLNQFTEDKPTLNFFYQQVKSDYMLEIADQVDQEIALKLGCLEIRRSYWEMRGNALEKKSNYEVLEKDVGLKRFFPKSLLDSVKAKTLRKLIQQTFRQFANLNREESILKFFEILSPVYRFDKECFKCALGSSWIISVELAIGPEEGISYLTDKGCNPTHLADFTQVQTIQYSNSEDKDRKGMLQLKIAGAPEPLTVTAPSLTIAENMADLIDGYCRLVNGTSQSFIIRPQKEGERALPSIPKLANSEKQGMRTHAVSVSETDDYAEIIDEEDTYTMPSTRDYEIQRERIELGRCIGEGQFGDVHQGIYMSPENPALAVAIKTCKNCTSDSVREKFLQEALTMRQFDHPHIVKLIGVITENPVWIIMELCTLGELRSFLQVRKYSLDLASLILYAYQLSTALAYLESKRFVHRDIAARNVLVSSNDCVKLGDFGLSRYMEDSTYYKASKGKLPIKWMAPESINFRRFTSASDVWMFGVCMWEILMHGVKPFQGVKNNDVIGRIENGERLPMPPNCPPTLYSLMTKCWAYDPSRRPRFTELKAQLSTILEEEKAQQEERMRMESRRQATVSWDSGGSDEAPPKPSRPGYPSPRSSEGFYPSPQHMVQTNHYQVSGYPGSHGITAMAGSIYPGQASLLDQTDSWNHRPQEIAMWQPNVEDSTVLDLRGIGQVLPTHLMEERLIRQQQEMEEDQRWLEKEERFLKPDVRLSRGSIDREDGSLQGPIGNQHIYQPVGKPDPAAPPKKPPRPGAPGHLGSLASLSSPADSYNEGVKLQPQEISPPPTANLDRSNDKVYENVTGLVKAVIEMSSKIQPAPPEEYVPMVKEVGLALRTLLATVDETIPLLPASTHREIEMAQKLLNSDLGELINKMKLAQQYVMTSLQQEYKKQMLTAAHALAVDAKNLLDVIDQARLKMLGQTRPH
Concanavalin-A (Canavalia ensiformis), sequence (P02866 whole entry, looked up): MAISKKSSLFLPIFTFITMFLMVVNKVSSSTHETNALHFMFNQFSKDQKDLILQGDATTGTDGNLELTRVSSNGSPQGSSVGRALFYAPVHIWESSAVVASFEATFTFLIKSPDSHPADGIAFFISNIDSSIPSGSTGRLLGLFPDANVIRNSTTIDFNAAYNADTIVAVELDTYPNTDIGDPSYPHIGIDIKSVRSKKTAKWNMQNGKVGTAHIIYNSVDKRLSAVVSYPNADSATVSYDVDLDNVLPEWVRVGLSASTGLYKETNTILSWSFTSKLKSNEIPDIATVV

Compound | composite z-score [1] | composite Z-score [2] | composite z-score [3] | composite z-score [4] | composite z-score [5] | composite z-score [6] | composite z-score [7] | composite z-score [8] | composite z-score [9] | composite z-score [10] | composite z-score [11] | composite z-score [12] | composite z-score [13] | composite z-score [14] | composite z-score [15] | composite z-score [16] | z-score [17] | composite z-score [18] | composite z-score [19] | z-score [20]
CCCC[C@H]1C[C@@H]1[C@@H]1N(P(=O)(c2ccccc2)c2ccccc2)C[C@@](O)(c2ccccc2)CC12CC2 | 0.951 | 0.863 (inactive) | 0.169 | 0.0525 | 0.374 | 2.28 | 0.473 | 0.944 | -1.95 | 0.499 | 0.127 | 0.973 | 0.663 | 0.955 | 0.208 | 0.0514 | -1.57 | -1.06 | 0.727 | 2.35 (inactive)
CCCCCCc1nc(-c2ccc(-c3ccc(Cl)c(Cl)c3)o2)c(C)c2c1[Si](C(C)C)(C(C)C)OC2 | 0.13 | 0.0001 (inactive) | -0.1 | -0.166 | 0.0293 | 0.645 | -0.173 | 0.1 | -1.06 | 0.999 | -0.0923 | -0.634 | -0.0899 | -0.086 | -0.0705 | -0.773 | -0.838 | 0.268 | -0.328 | -2.67 (inactive)
[N-]=[N+]=NCc1ccccc1[C@@H]1OC(c2ccc(OCCCO)cc2)=N[C@]1(CCS(=O)(=O)c1ccccc1)C(=O)N1CCCCC1 | 0.997 | -0.228 (inactive) | 0.739 | -0.124 | 0.754 | 2.85 | 0.475 | 1.29 | -0.59 | 1.17 | 0.621 | 1.26 | 0.0201 | 1.08 | 0.981 | 0.432 | -0.706 | 0.275 | 1.02 | -0.938 (inactive)
CN(C)CCCCCCNC(=O)[C@@H]1C[C@@H]2C(=O)N3CCC[C@H]3C(=O)N2[C@@H]1c1ccc(O)cc1 | -0.645 | 2.74 (inactive) | 0.488 | 0.119 | 0.738 | 2.77 | 1.47 | 1.31 | 1.43 | 1.16 | 3.06 | 1.11 | -0.135 | 0.539 | 1.47 | 1.74 | 0.334 | 1.72 | 0.758 | -0.934 (inactive)
COc1ccc(CCNC(=O)[C@@]2(C)c3ccccc3C(=O)N(c3ccc(C)cn3)[C@H]2c2ccc(CO)cc2)cc1 | -0.252 | -0.133 (inactive) | -0.365 | -0.0956 | 0.793 | -0.335 | 0.165 | 0.243 | -1.02 | -0.699 | -0.463 | -0.0172 | -0.284 | -1.95 | -0.298 | -1.09 | 0.14 | -0.601 | -0.902 | 1.14 (inactive)
CCOC(=O)C[C@H]1[C@H](OC(=O)c2ccc(-c3ccccc3)cc2)[C@@H](NC(=O)c2ccccc2)c2cc(OCCCO)ccc2N1C(=O)c1ccc2ccccc2n1 | 0.828 | 0.21 (inactive) | 0.0069 | -0.0811 | 0.287 | 0.96 | 0.547 | 1.18 | -0.8 | 0.627 | 0.241 | 1.06 | 0.426 | 0.836 | -0.0321 | -0.0974 | -0.0602 | -0.329 | 0.693 | 0.0119 (inactive)
COc1ccccc1CN1C(=O)c2ccccc2[C@@]2(Cc3ccccc3N(CCCN(C)C)C2=O)[C@@H]1c1ccc(CO)cc1 | -0.909 | 0.027 (inactive) | -0.0797 | 0.0687 | -0.271 | 0.5 | -0.0231 | -0.204 | 1.27 | 0.417 | 0.583 | -0.984 | -0.0228 | 0.253 | 1.2 | 0.459 | -0.202 | 0.647 | -0.331 | -0.278 (inactive)
COC(=O)c1c2oc(c1C(=O)OC)C(=O)N[C@@H](C(C)C)Cn1cc(nn1)C1(CCCCC1)NC(=O)N[C@H](CO)CC2 | -0.0901 | -0.203 (inactive) | -0.122 | -0.0761 | 0.828 | 1.18 | -0.0841 | 0.194 | 0.199 | 0.689 | 0.591 | -0.159 | -0.0947 | 0.209 | 0.515 | 1.58 | 2.2 | 0.102 | 0.0969 | -1.3 (inactive)
COC(=O)[C@@]1(CCC(=O)OC(C)(C)C)N=C(c2ccc(OCCCO)cc2)O[C@H]1c1ccccc1 | -0.735 | 0.21 (inactive) | -0.0716 | 0.0464 | 0.687 | 2.16 | 0.637 | -0.297 | 0.0741 | 0.57 | 0.467 | 0.896 | 0.517 | 0.554 | 0.693 | 0.989 | -0.4 | -0.85 | 0.492 | -5.22 (inactive)
COC(=O)C(CC#Cc1ccc2c(c1)[C@]1(C(=O)N2)[C@H](c2ccccc2OCCO)N2[C@H](c3ccccc3)[C@H](c3ccccc3)OC(=O)[C@H]2[C@@H]1C(N)=O)C(=O)OC | 0.468 | 0.389 (inactive) | 0.631 | 0.25 | 0.672 | 2.09 | 0.493 | 0.519 | 0.0031 | 0.736 | 1.6 | 1.22 | 0.473 | 0.711 | 0.619 | 0.168 | -0.153 | -0.0878 | 1.15 | -0.821 (inactive)
CN(C)CCCCCCNC(=O)[C@@H]1C[C@@H]2C(=O)N[C@@H](CCCC[N+](C)(C)C)C(=O)N2[C@@H]1c1ccc(O)cc1 | -0.793 | 1.56 (inactive) | 0.164 | -0.231 | 0.797 | 0.125 | 0.246 | 0.794 | 0.918 | 0.898 | 0.486 | -0.396 | 0.678 | -0.335 | 0.82 | 0.825 | -0.147 | 0.798 | 0.427 | -0.882 (inactive)
